In the library only some 1.8% were active in any assay of this set; here they are far more common.
TLR4 MyD88 blk: inhibitors of human TLR4-MyD88 binding; inhibition, % at 10 µM; 16,000 tested, 0.06% active; Cell-based TLR4-MyD88 binding inhibition assay; in the data active = inhibition above about 45%
S1P1 agonist: activates the human S1P1 receptor; 16,000 tested, 1.5% active; Sphingosine 1-phosphate receptor 1 (Homo sapiens), P21453; activation, % at 4.5 µM; S1P1 agonist cell-based reporter assay; AID 1044, 2008; in the data active = activation above about 80%
Target sequence (P21453 whole entry, looked up): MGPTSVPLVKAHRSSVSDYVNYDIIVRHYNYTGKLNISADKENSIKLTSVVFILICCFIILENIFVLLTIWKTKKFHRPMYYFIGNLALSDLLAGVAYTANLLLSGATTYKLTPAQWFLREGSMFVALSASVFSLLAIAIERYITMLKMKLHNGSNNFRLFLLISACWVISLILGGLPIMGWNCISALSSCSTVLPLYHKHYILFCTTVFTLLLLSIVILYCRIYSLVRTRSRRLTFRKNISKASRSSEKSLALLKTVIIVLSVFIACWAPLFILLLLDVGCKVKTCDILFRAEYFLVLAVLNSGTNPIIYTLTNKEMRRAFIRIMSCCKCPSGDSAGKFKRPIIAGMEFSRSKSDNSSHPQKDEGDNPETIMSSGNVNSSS
rat GALR2 ag: agonists of rat galanin receptor 2 (GALR2); Galanin receptor type 2 (Rattus norvegicus), O08726; cell-based GALR2 agonist screen; activation, % at 10 µM; 16,000 tested, 0.5% active; in the data active = activation above about 15%
* marks the source's active call; other numbers are inactive results.

SMILES	TLR4 MyD88 blk	S1P1 agonist	rat GALR2 ag
COC(=O)CO/N=C/c1ccc(Cl)cc1Cl	0	14	-4
COC(=O)c1cc2ccccc2cn1	1	-9	-4
CCOC(=O)c1cc(NC(=O)Nc2cccc(Cl)c2)ccc1Oc1cncc(Cl)c1	-1	80*	-12
COC(=O)c1cc(NC(=S)NC(=O)c2ccccc2)ccc1N1CCOCC1	6	88*	-5
CCOC(=O)/C(=N\O)C1=CSC2=NNC(C)(C)N12	6	94*	-1
Nc1cnc(Oc2c(Cl)cccc2Cl)c(C(F)(F)F)c1	10	86*	-5
CCOC(=O)CC1=CSC2=NCCN12	-3	-12	-6
O=c1c2ccccc2nc(-c2ccco2)n1Cc1ccccc1	17	92*	-1
Cc1c(C(=O)Cn2ccnc2)sc2ccc(Cl)cc12	2	104*	-11
Cc1cc(C(=O)O/N=C(\N)c2ccc(C(C)(C)C)cc2)no1	7	90*	-6
CCOC(=O)C(=CNNC(=O)C1C2C=CC(C2)C1C(=O)O)C(=O)OCC (stereo unspecified)	2	-4	-5
CSc1sc(C(=O)NNC(=O)Nc2ccc(Cl)cc2)c2c1C1(CCC2)SCCS1	-8	-13	-7
Cc1ccc(C(=O)CSc2nc3ccccc3c(=O)[nH]2)cc1	-1	29	-5
N#Cc1c(Cl)cccc1I	3	5	-3
CC(=O)Nc1cccc(-n2nnc(SCC(=O)c3ccc(C)cc3)n2)c1	-7	14	-6
O=S(=O)(Cc1ccc(Cl)cc1)NCc1cccnc1	-3	-15	27*
Cc1ccc(C)c(N=Cc2cc(Cl)cc(Cl)c2O)c1	5	10	16*
N#C/C(=C\Nc1ccc(OC(F)(F)F)cc1)C(=O)c1cccs1	2	43	-2
N/C(=N\OC(=O)c1cccc(C(F)(F)F)c1)c1ccc(OCC(F)(F)F)nc1	0	84*	-6
O=c1/c(=C/c2cccs2)sc2nnc(-c3ccc(Cl)cc3)n12	9	-11	-3
COC(=O)c1sc(-c2ccc(C(C)(C)C)cc2)cc1NC(C)=O	7	-14	-5
CC(=O)Nc1cc([N+](=O)[O-])ccc1Sc1ccccc1N	-10	1	-7
C=C1SC(Nc2ccc(C)cc2C)=NC12CCCCC2	9	-9	7
O=C(c1cnn(-c2ccc(Cl)cc2)c1C(F)(F)F)N1CCN(c2ncnc3ccsc23)CC1	6	97*	-6
O=C(c1cc2ccccc2s1)N1CCN(C(c2ccccc2)c2ccccc2)CC1	-1	83*	-1
SMILES	TLR4 MyD88 blk	S1P1 agonist	rat GALR2 ag
CCOC(=O)COc1nc(-c2cccs2)cc(-c2ccco2)c1C#N	1	-16	-8
O=S(=O)(Nc1ccccc1C(F)(F)F)c1ccc(-c2ccccn2)s1	3	15	-9
CC1(C)CC(=O)c2c(SCCOC(=O)c3ccccc3Cl)sc(C#N)c2C1	-18	97*	-5
Cc1cc(NC(=O)c2ccc3nonc3c2)no1	8	-12	-9
O=[N+]([O-])c1cccc(C(O)CNCc2ccc3c(c2)OCO3)c1 (stereo unspecified)	-6	2	-8
COc1ccc(OCCC(=O)N/N=C/c2ccc([N+](=O)[O-])cc2)cc1	-4	-5	-6
C=C(c1ccccc1O)n1ccnc1	-7	-8	-7
Cn1c(CSCCOc2ccccc2)nnc1SCC(=O)C(C)(C)C	-5	-9	-5
COC(=O)c1cc(=O)nc(N)s1	-10	-6	-3
Oc1c(Cl)cc(Cl)cc1/C=N/NC(=S)NNc1ccccc1	5	54	-3
O=C1C=CC(=O)N1c1cc(F)c(Br)cc1F	-1	-2	-3
O=C(c1sc2ccccc2c1Cl)N1CCN(C(=O)C2CCCO2)CC1 (stereo unspecified)	-1	-10	-4
Cc1ccc(-c2cc(Cc3ccncc3)c(=O)[nH]n2)cc1	-11	-16	-5
CCOC(=O)/C(C#N)=C/Nc1cc(F)ccc1C	7	-8	-8

High-throughput results (PubChem)
